Where “and” joins values, the source holds several entries; their conditions need not be identical. Equal entries are not always repeated. Records with an inconclusive call do not appear. Calls of active or inactive are those of the source. Unless noted, the call rests on the fitted dose curve; in most records, active means well fitted curve in the direction sought with a large enough effect; inconclusive means small, poorly fitted or top-dose-only effect, or another doubt; inactive means no such curve, though single readings can be large; an effect the other way counts as inactive or inconclusive.
Assays:
[1] = Cell Viability - BJ (AID 421; calls by dose curve;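 further: potency means the concentration at half of the fitted maximal effect; cells exposed to compound for 40 hours at 37 °C before readout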); settings: BJ fibroblast viability, qHTS
Summary of the method: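 Cytotoxicity in human BJ foreskin fibroblasts is scored as loss of cellular ATP after a 40-hour exposure, measured by luciferase luminescence. Controls are DMSO and 100 uM tamoxifen.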

[2] = Cell Viability - Jurkat (AID 426;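 active means dose-dependent loss of cell ATP signal giving a full or clear fitted curve, ranked by lower potency value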;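 further: potency means the concentration at half of the fitted maximal effect; cells exposed to compound for 40 hours at 37 °C before ATP read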); settings: qHTS
Summary of the method: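 Luminescent ATP read-out (CellTiter-Glo, 20 min at room temperature) after 40 hr compound exposure at 37 °C of Jurkat E6-1 cells, 5000/well. Decreased ATP taken as cytotoxicity; AC50 from standard Hill equation.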

[3] = Cell Viability - Hek293 (AID 427;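 active means compounds whose dose-response curve shows a full or clear partial loss of cell viability, called from curve shape rather than a numeric limit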;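 further: potency means the concentration at half of the fitted maximal effect; cells exposed to compound for 40 hours at 37 °C before reading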); settings: qHTS
Summary of the method: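 qHTS, human embryonic kidney (adenovirus-transformed) cells; 40 hr cpd, 37 °C; CellTiter-Glo ATP luminescence. Norm: DMSO = 0, 100 uM tamoxifen = 100% inhibition. Hill-fit AC50.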

[4] = Cell Viability - HepG2 (AID 433; calls by dose curve;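 further: potency means the concentration at half of the fitted maximal effect; cells exposed to compound for 40 hours; potency for ATP loss meaning cytotoxicity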); settings: qHTS
Summary of the method: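 ATP luminescence (CellTiter-Glo) after 40 h compound exposure, 37 °C, HepG2, 1500 cells/well, complete medium. Normalized: DMSO = basal, 100 uM tamoxifen = 100% inhibition. AC50 via standard Hill equation.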

[5] = Cell Viability - MRC5 (AID 434; calls by dose curve;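 further: potency means the concentration at half of the fitted maximal effect; cells exposed to compound for 40 hours at 37 °C; potency reflects cytotoxicity seen as loss of intracellular ATP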); settings: MRC5 lung fibroblast viability, qHTS
Summary of the method: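 ATP luminescence read-out (CellTiter-Glo, 20 min RT) after 40 hr, 37 °C compound exposure of 1500 MRC5 cells/well. Data normalized to DMSO (basal) and 100 uM tamoxifen (100% inhibition); AC50 from standard Hill equation.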

[6] = Cell Viability - SK-N-SH (AID 435; calls by dose curve; further: potency means the concentration at half of the fitted maximal effect); settings: SK-N-SH neuroblastoma cell viability qHTS
Summary of the method: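 CellTiter-Glo ATP luminescence, 20 min RT read; cells pre-plated 5 hr, compound 40 hr at 37 °C, 1500 cells/well, complete medium. Normalized DMSO = 0, 100 uM tamoxifen = 100% inhibition; Hill-fit AC50.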

[7] = Cellular Toxicity (caspase-3) HepG2 (AID 654); settings: HepG2 caspase-3 activation, luminescence, 0% = DMSO only, 100% = tamoxifen; series mostly up to 92.2 µM;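 further: cells exposed to compound for 16 hours before reading; 0% = DMSO alone and 100% = caspase signal from 100 µM tamoxifen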
Summary of the method: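 Luminescent Caspase-Glo 3/7 readout after 16 hr compound exposure of human hepatocellular carcinoma HepG2 cells at 37 °C; qHTS concentration-response, normalized DMSO = 0%, 100 uM tamoxifen = 100%; AC50 by standard Hill equation.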

[8] = Cellular Toxicity (caspase-3) BJ (AID 658); settings: BJ fibroblasts, luminescence, normalized: DMSO 0%, staurosporine 100%; series mostly up to 91.7 µM
Summary of the method: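 qHTS, BJ fibroblasts, 1000 cells/well; 5 hr preincubation, 16 hr compound, 37 °C; Caspase-Glo 3/7 reagent, 1 hr RT; luminescence. DMSO = 0%, 10 uM staurosporine = 100%. Hill-equation AC50.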

[9] = Cellular Toxicity (caspase-3) MRC-5 (AID 659); settings: MRC-5 cells, luminescence, normalized: DMSO 0%, 10 µM staurosporine 100%; series mostly up to 91.7 µM
Summary of the method: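 MRC-5 fibroblasts, 1500/well; 16 h cpd, 37 °C; Caspase-Glo 3/7, 1 h RT; lumi read. Norm: DMSO = 0%, 10 uM staurosporine = 100%. Hill-fit AC50 from qHTS conc-response.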

[10] = Cellular Toxicity (caspase-3) Hek293 (AID 664); settings: HEK293 caspase-3 activation, DMSO = 0%, 100 µM tamoxifen = 100%; at 92.2 µM (top of the series);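 further: cells exposed to compound for 16 h at 37 °C before readout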
Summary of the method: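 Luminescent Caspase-Glo 3/7 readout (aminoluciferin release) in HEK293 cells after 16 h compound treatment, 37 °C. Normalization: DMSO = basal, 100 uM tamoxifen = 100% stimulation. Concentration-response fitted with standard Hill equation for AC50.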

[11] = Cellular Toxicity (caspase-3) N2a (AID 665); settings: N2a cells, luminescence, normalized: DMSO 0%, 10 µM staurosporine 100%; series mostly up to 92.2 µM;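 further: compound exposure lasted 16 h at 37 °C before readout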
Summary of the method: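 Luminescent Caspase-Glo 3/7 readout in N2a mouse neuroblastoma cells after 16 h compound exposure at 37 °C. Signal scaled to DMSO (basal) and 10 uM staurosporine (100%). Concentration-response fitted with Hill equation for AC50.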

[12] = Cellular Toxicity (caspase-3) NIH 3T3 (AID 666); settings: NIH 3T3 caspase-3 activation, apoptosis/toxicity; series mostly up to 92.2 µM;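 further: 0% = DMSO basal and 100% = 100 µM tamoxifen stimulation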
Summary of the method: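 NIH 3T3, 1000 cells/well, 5 hr settle then 16 hr compound at 37°C; Caspase-Glo 3/7, 20 min RT, luminescence. DMSO = basal, 100 uM tamoxifen = 100%. Hill-equation AC50, qHTS.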

[13] = MultiTox-Fluor Cytotoxicity Assay - LYMP1-001 - Dead Cells (AID 946); settings: LYMP1-001 lymphoblastoid cells, dead-cell protease fluorescence; series mostly up to 92.2 µM
Summary of the method: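 Seed 2500 LYMP1-001 cells/well, incubate 5 hr at 37 C; add compound, 16 hr at 37 C; add MultiTox-Fluor reagent, 60 min RT; read dead-cell fluorescence Ex/Em=485/520. Normalize to DMSO and 15 uM tetraoctylammonium bromide.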

[14] = MultiTox-Fluor Cytotoxicity Assay - LYMP1-002 - Live Cells (AID 955); settings: LYMP1-002 lymphoblastoid live-cell protease fluorescence viability; series mostly up to 46.1 µM; further: on the % scale 0 is the no-effect control and ±100 the full control effect
Summary of the method: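 LYMP1-002 lymphoblastoid cells; 2500 cells/well; 16 hr compound exposure, 37 C; MultiTox-Fluor reagent 60 min RT; live-cell fluorescence Ex/Em=405/510; qHTS concentration-response, Hill-equation AC50; tetraoctylammonium bromide positive control.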

[15] = MultiTox-Fluor Cytotoxicity Assay - LYMP1-003 - Dead Cells (AID 961); settings: LYMP1-003 lymphoblastoid cells, dead-cell protease fluorescence; series mostly up to 92.2 µM; further: nearly all actives have a fitted effect of over 70% in size
Summary of the method: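 LYMP1-003 lymphoblastoid, 2500 cells/well, 5 hr settle then 16 hr cpd at 37 C; MultiTox-Fluor reagent 60 min RT; Ex/Em 485/520 dead-cell signal; norm. DMSO = 0%, 15 uM tetraoctylammonium bromide = 100%; Hill AC50.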

[16] = Cell Viability - LYMP2-008 (AID 980); settings: LYMP2-008 lymphoblastoid cell viability, qHTS; series mostly up to 92.2 µM; further: on the % scale 0 is the no-effect control and ±100 the full control effect; nearly all actives have a fitted effect of over 60% in size
Summary of the method: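 Luminescent ATP read-out (CellTiter-Glo, 30 min RT) after 24 hr compound exposure at 37 C of human lymphoblastoid cells in complete medium. Decrease in ATP taken as cytotoxicity; AC50 derived by standard Hill fit of qHTS concentration-response data.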

[17] = Cell Viability - LYMP1-002 - Assay at 24 hr (AID 993); settings: LYMP1-002 lymphoblastoid cells viability; series mostly up to 92.2 µM; further: on the % scale 0 is the no-effect control and ±100 the full control effect
Summary of the method: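 CellTiter-Glo luminescence (intracellular ATP) after 24 h compound exposure, 37 C, in LYMP1-002 human lymphoblastoid cells; decreased ATP taken as cytotoxicity. AC50 from standard Hill fit of concentration-response curves.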

[18] = qHTS Assay for Identification of Small Molecule Inducers of Hypoxia Response (AID 2120; active means well fitted curve in the direction sought with a large enough effect in the signal ratio, with a control signal flat, not every such curve was filed as active; the % refers to the signal ratio; further: 0% is about no effect); settings: hypoxia response reporter cells, beta-lactamase ratio readout; series mostly up to 104 µM
Summary of the method: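 Read-out: CCF4 FRET emission ratio 460nm/530nm (excitation 405nm), converted to %Activity, with AC50 fitted across a compound titration. ME-180 cells carried an HRE-driven beta-lactamase reporter; compound exposure 17 h, 37 degrees C.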

[19] = target: Peroxisome proliferator-activated receptor alpha (Homo sapiens) (UniProt Q07869); assay: qHTS assay for small molecule agonists of the peroxisome proliferator-activated receptor alpha (PPARalpha) signaling pathway (AID 651778); settings: PathHunter PPARalpha complementation, chemiluminescence, 6 h; active compounds read high; further: % of control where 0% means no effect
Summary of the method: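 Enzyme-fragment complementation assay in which ligand-bound PPARalpha translocates and forms an active enzyme that generates chemiluminescence. Cells were plated overnight, exposed to compound for 6 hr at 37 C, and then given detection reagent for 60 min at room temperature.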

[20] = qHTS assay for cell viability of the p53RE-bla HCT-116 cell line (AID 743292); settings: p53RE-bla HCT-116 viability, ATP luminescence, 16 h; series mostly up to 95 µM; further: on the % scale 0 is the no-effect control and ±100 the full control effect; nearly all actives have a fitted effect of over 55% in size
Summary of the method: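 CellSensor p53RE-bla HCT-116 cells, 4,000/well, preincubated 5 h at 37 C, then exposed to compounds in DMSO for 16 h at 37 C. Viability read as CellTiter-Glo luminescence (intracellular ATP) after 30 min at room temperature.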

Sequence of Peroxisome proliferator-activated receptor alpha (Homo sapiens) (Q07869 whole entry, looked up, the tested form may be a part): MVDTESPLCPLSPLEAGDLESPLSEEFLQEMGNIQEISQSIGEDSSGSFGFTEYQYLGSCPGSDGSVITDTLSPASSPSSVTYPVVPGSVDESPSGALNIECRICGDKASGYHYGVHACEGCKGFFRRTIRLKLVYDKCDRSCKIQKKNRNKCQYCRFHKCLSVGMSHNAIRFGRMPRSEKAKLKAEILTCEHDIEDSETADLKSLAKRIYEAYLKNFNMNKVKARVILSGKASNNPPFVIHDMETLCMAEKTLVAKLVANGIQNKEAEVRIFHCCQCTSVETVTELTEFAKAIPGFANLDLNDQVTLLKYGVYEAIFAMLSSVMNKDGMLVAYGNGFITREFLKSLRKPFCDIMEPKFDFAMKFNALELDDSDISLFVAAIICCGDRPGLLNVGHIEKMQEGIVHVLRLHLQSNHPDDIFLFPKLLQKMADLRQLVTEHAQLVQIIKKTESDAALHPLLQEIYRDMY

C=COC(C)=O
inactive: Potency [1] > 92 µM | Potency [2] > 92 µM | Potency [3] > 92 µM | Potency [4] > 92 µM | Potency [5] > 92 µM | Potency [6] > 92 µM | outcome [7] | outcome [8] | outcome [9] | caspase-3 activation [10] 1.36% | outcome [11] | Potency [12] | outcome [13] | outcome [14] | Potency [15] | Potency [16] | Potency [17] | Potency [18] | max response [19] -3.52% | Potency [20]

O=[N+]([O-])c1ccc(Cl)c(Cl)c1Cl
inactive: Potency [1] > 92 µM | Potency [2] > 92 µM | Potency [3] > 92 µM | Potency [4] > 92 µM | Potency [5] > 92 µM | Potency [6] > 92 µM | outcome [7] | outcome [8] | outcome [9] | caspase-3 activation [10] -0.669% | outcome [11] | Potency [12] | outcome [13] | outcome [14] | Potency [15] | Potency [16] | Potency [17] | Potency [18] | max response [19] 10.7% | Potency [20]

OCC(Cl)CCl (stereo not given)
inactive: Potency [1] > 92 µM | Potency [2] > 92 µM | Potency [3] > 92 µM | Potency [4] > 92 µM | Potency [5] > 92 µM | Potency [6] > 92 µM | outcome [7] | outcome [8] | outcome [9] | caspase-3 activation [10] 1.15% | outcome [11] | Potency [12] | outcome [13] | outcome [14] | Potency [15] | Potency [16] | Potency [17] | Potency [18] | max response [19] 0.308% | Potency [20]

Nc1c(Cl)cc([N+](=O)[O-])cc1Cl
inactive: Potency [1] > 92 µM | Potency [2] > 92 µM | Potency [3] > 92 µM | Potency [4] > 92 µM | Potency [5] > 92 µM | Potency [6] > 92 µM | outcome [7] | outcome [8] | outcome [9] | caspase-3 activation [10] 6.24% | outcome [11] | Potency [12] | outcome [13] | outcome [14] | Potency [15] | Potency [16] | Potency [17] | Potency [18] | max response [19] -4.31% and -1.23% | Potency [20]

C=CCc1cc(OC)c2c(c1)OCO2
inactive: Potency [1] > 92 µM | Potency [2] > 92 µM | Potency [3] > 92 µM | Potency [4] > 92 µM | Potency [5] > 92 µM | Potency [6] > 92 µM | outcome [7] | outcome [8] | outcome [9] | caspase-3 activation [10] 1.27% | outcome [11] | Potency [12] | outcome [13] | outcome [14] | Potency [15] | Potency [16] | Potency [17] | Potency [18] | max response [19] 5.39% | Potency [20]
